“And” between values parts separate entries of the source, which are not always exact repeats. Equal entries are not always repeated. Results filed as inconclusive are left out. A structure can be active in one record and inactive in another. The source made the active and inactive calls. Unless noted, calls come from the whole dose curve; as a rule, active = well fitted curve in the direction sought with a large enough effect in the repeat runs; inconclusive = weak or mixed curves; inactive = no such curve, though single readings can be large; an effect the other way counts as inactive or inconclusive.

Test [1] is described as follows: qHTS assay to identify small molecule antagonists of the estrogen receptor alpha (ER-alpha) signaling pathway using the BG1 cell line in the presence of 0.1 nM 17-beta-estradiol - cell viability counter screen (AID 1259241). Note: nearly all actives have a fitted effect of over 40% in size. The method in brief:
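Cytotoxicity counter-screen: live-cell protease activity measured by fluorescence (30 min reagent step) in the same wells. Cells were VM7Luc4E2 with endogenous ER-alpha and ERE-driven luciferase, treated 22 hr at 37C alongside 0.1 nM 17beta-estradiol final.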
In general terms: qHTS replaces the single test concentration by a dilution series.

The target of test [2] is Estrogen receptor (Homo sapiens) (UniProt P03372). Briefly: qHTS assay to identify small molecule antagonists of the estrogen receptor alpha (ER-alpha) signaling pathway using the BG1 cell line in the presence of 0.1 nM 17-beta-estradiol (AID 1259244). Note: nearly all actives have a fitted effect of over 50% in size. In outline:
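Reporter is a stably transfected luciferase under four estrogen responsive elements in VM7Luc4E2 cells expressing native full-length ER-alpha; inhibition of 0.1 nM (final) 17beta-estradiol-driven signal over 22 h is read by luminescence.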

Test [3] in a line: qHTS assay to identify small molecule HDAC inhibitors (AID 1259364).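 Note: wild-type HCT-116 cells with endogenous class I/II HDAC activity; top concentration of the series differs between compounds; nearly all actives have a fitted effect of over 45% in size.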 In outline:
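Quantitative high-throughput format: overnight-seeded HCT-116 cells got compounds for 2 hr at 37C; HDAC-Glo I/II reagent added, 30 min RT, luminescence measured.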

The nature of test [4]: qHTS assay to identify small molecule agonists of the sonic hedgehog signaling (Shh) pathway - cell viability counter screen (AID 1259366). Note: nearly all actives have a fitted effect of over 50% in size. In outline:
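Cytotoxicity counter screen: CellTiter-Fluor reagent added after 23 h compound exposure, then 1 h at 37C and fluorescence read. Cells were 3T3 Gli1-Luc, seeded 2,000 per well and dosed 4 h post-plating.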

The nature of test [5]: qHTS assay to identify small molecule antagonists of the sonic hedgehog signaling (Shh) pathway - cell viability counter screen (AID 1259367). Note: nearly all actives have a fitted effect of over 55% in size. Note: potency is the fitted concentration of half-maximal effect. The method in brief: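 Tox21 library chemicals were tested on a Gli1-Luc NIH/3T3 clone (2,000 cells/well) stimulated by conditioned medium; viability was quantified as fluorescence from CellTiter-Fluor reagent added at 23 hr.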
Test [6] in a line: qHTS assay to identify small molecule agonists of the sonic hedgehog signaling (Shh) pathway (AID 1259368; calls by dose curve;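 note: NIH/3T3-derived 3T3Gli1-Luc cells carrying a stable Gli1-driven firefly luciferase reporter; series mostly up to about 92 µM; nearly all actives have a fitted effect of over 15% in size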). The method in brief: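 Quantitative high-throughput format using a Gli1-driven firefly luciferase reporter line derived from NIH/3T3 cells. After a 24 hr compound treatment at 37 C and 5% CO2, luminescence reported Gli1 response element activity.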
In test [7] the target is Estrogen receptor beta (Homo sapiens) (UniProt Q92731). Briefly: qHTS assay to identify small molecule agonists of the estrogen receptor beta (ER-beta) signaling pathway (AID 1259377; active = well fitted activation curve with a large enough effect in the signal ratio in the repeat runs, not every such curve was filed as active; the % refers to the signal ratio). The method in brief:
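Ratiometric beta-lactamase FRET read-out came after 2 h substrate loading at room temperature. It followed 16 h compound treatment at 37C of GripTite HEK293T cells carrying a UAS-bla reporter, plated in 2% charcoal-stripped FBS medium.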

Test [8] in a line: qHTS assay to identify small molecule agonists of the androgen receptor (AR) signaling pathway in the presence of an antagonist - cell viability counter screen (AID 1259379).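 Note: MDA-kb2 human breast cancer cells carrying an MMTV luciferase reporter; series mostly up to about 92 µM; nearly all actives have a fitted effect of over 25% in size.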 The method in brief: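 Nilutamide-containing (3.0uM final) MDA-kb2 cultures, 3,000 cells/well, were treated with compounds across 15 concentrations. After 16 hr at 37C with no CO2, cell viability was determined by CellTiter-Fluor fluorescence in the luciferase assay wells.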

A short description of test [9]: qHTS assay to identify small molecule agonists of the estrogen receptor beta (ER-beta) signaling pathway - cell viability counter screen (AID 1259380). Note: nearly all actives have a fitted effect of over 30% in size. The method in brief:
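Steps: plate ER-beta-UAS-bla HEK293T cells, rest 6 hr; add compounds in DMSO; incubate 16 hr at 37C, 5% CO2; add FRET substrate 2 hr; add CellTiter-Glo, wait 30 min at room temperature; read luminescence.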

Test [10] has as its target Estrogen receptor (Homo sapiens) (UniProt P03372). Briefly: qHTS assay to identify small molecule agonists of the estrogen receptor alpha (ER-alpha) signaling pathway in the presence of an antagonist (AID 1259383; calls by dose curve; note: top concentration of the series differs between compounds; nearly all actives have a fitted effect of over 15% in size). In outline: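 Readout was ERE-driven luciferase luminescence in VM7Luc4E2 cells, which express full-length ER-alpha endogenously. Compounds were tested at 15 concentrations for 22hr alongside 10.0nM ICI-182,780 (final concentration).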

Test [11] can be described thus: qHTS assay to identify small molecule agonists or antagonists of the thyroid stimulating hormone receptor (TSHR) signaling pathway - wild type cell line counter screen (AID 1259384; calls by dose curve). The method in brief:
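Wild-type Hek293 cells, 800/well, 18 h at 37C, then compound with Ro20-1724 for 30 min RT. cAMP by HTRF (cAMP-d2/anti-cAMP cryptate), 1 h RT, fluorescence read. 15 concentrations, triplicates.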

The target of test [12] is Androgen receptor (Homo sapiens) (UniProt P10275). The test can be described thus: qHTS assay to identify small molecule antagonists of the androgen receptor (AR) signaling pathway using the MDA cell line in the presence of 0.5 nM R1881 (AID 1259243). Note: nearly all actives have a fitted effect of over 50% in size. The method in brief: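 Antagonist mode quantitative HTS in MDA-kb2 MMTV-luciferase cells, agonist R1881 at 0.5 nM final, 16 hr exposure at 37C and 0% CO2, luminescent detection.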

Test [13] in a line: qHTS assay to identify small molecule antagonists of the sonic hedgehog signaling (Shh) pathway (AID 1259369; calls by dose curve; note: nearly all actives have a fitted effect of over 45% in size; note: potency is the fitted concentration of half-maximal effect). In outline: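 Stable Gli1-Luc reporter NIH/3T3 clone; quantitative HTS in stimulated mode with conditioned medium. Luminescence measured after 24hr compound treatment at 37 C.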
Test [14] has as its target Androgen receptor (Homo sapiens) (UniProt P10275). Briefly: qHTS assay to identify small molecule agonists of the androgen receptor (AR) signaling pathway in the presence of an antagonist (AID 1259381; calls by dose curve; note: nearly all actives have a fitted effect of over 15% in size; note: potency is the fitted concentration of half-maximal effect). In outline:
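Reporter-gene luminescence from MDA-kb2 cells exposed 16hr at 37C (0% CO2) to 15-point compound titrations with 3.0uM final nilutamide as AR antagonist.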

Test [15] has as its target Thyrotropin receptor (Homo sapiens) (UniProt P16473). Briefly: qHTS assay to identify small molecule antagonists of the thyroid stimulating hormone receptor (TSHR) signaling pathway (AID 1259385; calls by dose curve; note: nearly all actives have a fitted effect of over 20% in size). The method in brief:
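TSHR-HEK293 cells (800/well) plated 18 h, then compounds with Ro20-1724 and TSH at 1.5 ng/mL final, 30 min at room temperature. cAMP quantified by HTRF (cAMP-d2/anti-cAMP-cryptate, 1 h); 15 concentrations in triplicate.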

The nature of test [16]: qHTS assay to identify small molecule HDAC inhibitors - cell viability counter screen (AID 1259365). Note: series mostly up to about 92 µM; nearly all actives have a fitted effect of over 50% in size. The method in brief: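 CellTiter-Glo luminescence (30 min, room temperature) reported viability after a 2 h compound exposure at 37 C. Cells: wild-type HCT-116, 1,500 per well, seeded the night before.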
A short description of test [17]: qHTS assay to identify small molecule antagonists of the estrogen receptor beta (ER-beta) signaling pathway - cell viability counter screen (AID 1259382). Note: series mostly up to about 92 µM; nearly all actives have a fitted effect of over 55% in size. In outline:
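Viability is scored by CellTiter-Glo luminescence (30 min, room temperature) in ER-beta-UAS-bla HEK293T wells already read for reporter fluorescence. Compound exposure lasts 16 hr at 37C alongside 1nM 17-beta-estradiol in charcoal-stripped serum medium.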

Test [18] in a line: qHTS assay to identify small molecule antagonists of the androgen receptor (AR) signaling pathway using the MDA cell line in the presence of 0.5 nM R1881 - cell viability counter screen (AID 1259242). Note: nearly all actives have a fitted effect of over 45% in size. The method in brief:
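qHTS format. MDA-kb2 (MMTV-luc, AR/GR responsive) + cpd + 0.5 nM R1881 final, 16 hr 37C/0% CO2 → CellTiter-Fluor 30 min → fluorescence intensity.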

Test [19] has as its target Estrogen receptor beta (Homo sapiens) (UniProt Q92731). The test can be described thus: qHTS assay to identify small molecule antagonists of the estrogen receptor beta (ER-beta) signaling pathway (AID 1259378; active = well fitted inhibition curve with a large enough effect in the signal ratio in the repeat runs, not every such curve was filed as active; the % refers to the signal ratio). The method in brief: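 ER-beta-UAS-bla HEK293T cells in 2% charcoal-stripped FBS medium treated with compound plus 1nM final 17-beta-estradiol for 16 hr at 37C. Beta-lactamase reporter read by FRET substrate fluorescence after 2 hours at room temperature.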

A short description of test [20]: qHTS assay to identify small molecule phospholipidosis (PLD) inducers (AID 1259344; active = well fitted curve in the direction sought with a large enough effect; an effect the other way counts as inactive or inconclusive). The method in brief:
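Image-based: LipidTOX Red pit count/intensity per well and per cell; HepG2, 24 h compound at 37 C, PFA fixation, Hoechst counterstain.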

Sequence of Thyrotropin receptor (Homo sapiens) (P16473 whole entry, looked up): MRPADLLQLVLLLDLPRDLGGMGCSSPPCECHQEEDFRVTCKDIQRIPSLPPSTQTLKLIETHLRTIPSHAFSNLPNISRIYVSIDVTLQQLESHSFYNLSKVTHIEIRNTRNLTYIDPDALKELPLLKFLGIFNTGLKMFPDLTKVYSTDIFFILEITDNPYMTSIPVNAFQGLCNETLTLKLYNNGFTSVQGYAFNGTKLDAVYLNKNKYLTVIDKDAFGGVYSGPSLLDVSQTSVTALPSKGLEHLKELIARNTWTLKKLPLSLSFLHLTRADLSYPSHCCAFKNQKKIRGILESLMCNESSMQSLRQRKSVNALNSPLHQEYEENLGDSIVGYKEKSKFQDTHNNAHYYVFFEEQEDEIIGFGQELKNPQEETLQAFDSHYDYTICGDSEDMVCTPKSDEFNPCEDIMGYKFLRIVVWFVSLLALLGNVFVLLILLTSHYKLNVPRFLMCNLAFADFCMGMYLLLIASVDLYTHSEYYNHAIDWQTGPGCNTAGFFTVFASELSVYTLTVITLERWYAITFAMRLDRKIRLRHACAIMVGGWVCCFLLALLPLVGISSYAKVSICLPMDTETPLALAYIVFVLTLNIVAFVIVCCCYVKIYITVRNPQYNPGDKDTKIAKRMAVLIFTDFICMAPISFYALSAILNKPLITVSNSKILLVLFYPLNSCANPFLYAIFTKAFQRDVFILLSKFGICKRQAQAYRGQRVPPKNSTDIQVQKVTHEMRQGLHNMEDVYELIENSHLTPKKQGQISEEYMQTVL
Sequence of Estrogen receptor beta (Homo sapiens) (Q92731 whole entry, looked up): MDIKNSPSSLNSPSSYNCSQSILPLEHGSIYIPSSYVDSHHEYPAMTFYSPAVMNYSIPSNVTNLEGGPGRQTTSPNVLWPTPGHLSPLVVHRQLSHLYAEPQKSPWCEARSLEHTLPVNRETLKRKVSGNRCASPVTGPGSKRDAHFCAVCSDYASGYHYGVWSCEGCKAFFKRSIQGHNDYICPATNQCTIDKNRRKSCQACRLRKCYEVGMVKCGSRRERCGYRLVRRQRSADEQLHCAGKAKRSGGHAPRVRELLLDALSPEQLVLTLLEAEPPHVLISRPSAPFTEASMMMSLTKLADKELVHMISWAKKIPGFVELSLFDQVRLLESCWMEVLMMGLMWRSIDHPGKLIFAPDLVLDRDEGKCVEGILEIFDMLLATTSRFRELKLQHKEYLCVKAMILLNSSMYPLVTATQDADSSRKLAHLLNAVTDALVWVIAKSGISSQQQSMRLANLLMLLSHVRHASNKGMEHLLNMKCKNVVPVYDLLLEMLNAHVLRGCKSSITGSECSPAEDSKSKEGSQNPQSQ
Sequence of Estrogen receptor (Homo sapiens) (P03372 whole entry, looked up): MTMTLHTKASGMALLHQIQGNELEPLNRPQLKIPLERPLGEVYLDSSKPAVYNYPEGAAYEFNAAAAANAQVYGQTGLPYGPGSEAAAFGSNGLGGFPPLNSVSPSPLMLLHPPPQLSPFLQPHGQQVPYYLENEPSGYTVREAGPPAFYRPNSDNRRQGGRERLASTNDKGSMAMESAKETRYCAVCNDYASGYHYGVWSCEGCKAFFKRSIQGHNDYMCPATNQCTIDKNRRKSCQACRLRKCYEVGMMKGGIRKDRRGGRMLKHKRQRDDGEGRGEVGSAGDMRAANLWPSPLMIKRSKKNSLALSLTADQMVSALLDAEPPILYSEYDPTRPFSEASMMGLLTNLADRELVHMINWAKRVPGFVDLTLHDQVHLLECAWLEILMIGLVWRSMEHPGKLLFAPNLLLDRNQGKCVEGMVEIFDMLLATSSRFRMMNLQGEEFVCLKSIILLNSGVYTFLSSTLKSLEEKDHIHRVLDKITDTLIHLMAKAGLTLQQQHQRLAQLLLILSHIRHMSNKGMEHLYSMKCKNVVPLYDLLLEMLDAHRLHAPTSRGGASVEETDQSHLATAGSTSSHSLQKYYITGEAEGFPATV
Sequence of Androgen receptor (Homo sapiens) (P10275 whole entry, looked up): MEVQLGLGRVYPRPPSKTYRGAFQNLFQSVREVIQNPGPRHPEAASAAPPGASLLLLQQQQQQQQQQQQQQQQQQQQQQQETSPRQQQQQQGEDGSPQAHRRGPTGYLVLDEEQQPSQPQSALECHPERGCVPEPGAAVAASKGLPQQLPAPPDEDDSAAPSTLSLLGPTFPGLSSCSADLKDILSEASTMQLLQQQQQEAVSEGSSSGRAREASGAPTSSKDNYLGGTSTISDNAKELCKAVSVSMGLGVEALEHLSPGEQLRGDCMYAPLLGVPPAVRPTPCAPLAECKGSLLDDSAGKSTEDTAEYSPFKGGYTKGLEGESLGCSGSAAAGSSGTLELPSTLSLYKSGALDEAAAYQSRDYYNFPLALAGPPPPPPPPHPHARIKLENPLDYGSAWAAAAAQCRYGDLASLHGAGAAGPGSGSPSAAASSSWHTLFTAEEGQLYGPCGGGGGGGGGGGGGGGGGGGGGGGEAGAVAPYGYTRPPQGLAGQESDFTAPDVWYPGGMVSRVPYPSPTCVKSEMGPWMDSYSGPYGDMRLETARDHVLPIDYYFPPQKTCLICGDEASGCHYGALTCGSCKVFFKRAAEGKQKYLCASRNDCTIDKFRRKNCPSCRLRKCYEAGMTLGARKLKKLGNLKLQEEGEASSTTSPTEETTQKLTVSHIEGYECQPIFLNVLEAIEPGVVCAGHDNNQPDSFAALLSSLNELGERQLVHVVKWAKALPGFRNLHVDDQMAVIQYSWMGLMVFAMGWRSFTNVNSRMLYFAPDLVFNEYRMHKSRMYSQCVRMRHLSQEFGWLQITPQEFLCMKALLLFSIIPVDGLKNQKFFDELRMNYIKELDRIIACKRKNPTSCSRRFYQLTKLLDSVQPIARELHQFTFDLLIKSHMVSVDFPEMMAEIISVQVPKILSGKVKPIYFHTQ

As for `CCOC(=O)c1cn2nc(OP(=S)(OCC)OCC)cc2nc1C`, the Potency result in test [1], in test [2], in [3], in [4], in test [5] and in test [6] was “inactive” throughout. Moreover, the Potency result in [7], in [8], in [9] and in [10] was “inactive” each time. For the same compound, the outcome in test [11] was inactive.
For the compound `CCOP(=S)(S)OCC`, the Potency entry in [1], in test [12], in test [2], in test [3], in [4] and in test [5] was “inactive” in each case. Moreover, the Potency result in test [13], in [8], in test [9], in [14], in test [10] and in test [15] was “inactive” in each case. For the same compound, the compound was classed as inactive in [11].
Take `CCCCC#N`: the Potency result in [1], in test [2], in test [3], in test [16], in test [4] and in test [5] was “inactive” each time. The Potency entry in test [13], in [8], in test [9], in test [17], in [10] and in test [15] was “inactive” in each case. Further, the outcome in test [11] was inactive.
In the case of `C#CC(O)(C=CCl)CC` (configuration not stated), the Potency result in test [1], in test [12], in test [2], in [3], in test [4] and in test [5] was “inactive” throughout. In addition, the Potency result in test [6], in [13], in [8], in [9], in test [14] and in [17] was “inactive” in each case. The Potency result in test [10] and in test [15] was “inactive” throughout.
For the compound `Clc1ccccc1`, the Potency result in [1], in test [2], in [3], in test [16], in [8] and in test [9] was “inactive” each time. In addition, in [10], the Potency entry was “inactive”. In addition, the Potency was 26.9 µM (active) in test [5] and 0.479 µM (active) in test [13]. Further, in [11], the outcome was inactive.
As for `CCCN(CCOc1c(Cl)cc(Cl)cc1Cl)C(=O)n1ccnc1`, the Potency result in test [1], in [3], in test [16], in [4], in [5] and in test [8] was “inactive” in each case. The Potency result in [9] and in test [15] was “inactive” in each case. For the same compound, the Potency in test [13] was 6.24 µM (active). Further, the compound was classed as inactive in [11].
On to `CCOC(C(=O)OCCN(C)C)(c1ccccc1)c1ccccc1`, for which the Potency result in test [1], in test [3], in test [16], in test [4], in test [6] and in [13] was “inactive” in each case. Besides, the Potency entry in test [8], in [9], in test [17] and in [15] was “inactive” in each case. Also, the outcome in [11] was inactive.
On to `CN(C1CCCCC1)C1CCCCC1`, for which the Potency result in test [18], in test [12], in test [2], in [3], in test [4] and in [5] was “inactive” each time. Also, the Potency result in test [6], in [13], in test [7], in test [19], in test [8] and in test [9] was “inactive” in each case. Also, the Potency result in [14], in [10] and in test [15] was “inactive” in each case. Also, in test [11], the compound was classed as inactive.
Turning to `O=C(O)CCCOc1ccc(Cl)cc1Cl`, the Potency entry in test [1], in [12], in test [3], in test [4], in test [5] and in test [6] was “inactive” in each case. Besides, the Potency result in test [19], in test [8], in test [9] and in test [17] was “inactive” each time. Further, the outcome in test [20] and in [11] was inactive. Further, the Potency result was “inactive and 44 µM (active)” in [13]; “inactive and 55.4 µM (active)” in test [14].

Source of the values: PubChem BioAssay (Tox21).
